The panel holds about 79,000 compounds, 15% with a hit somewhere; the sample as a whole holds those more often. Values without a mark were called inactive. Activity calls are given as the source filed them. Cut-off read from the data, not from the text of the source: active = growth inhibition above about 70%; inactive = the rest.
Assay: NCI Yeast Anticancer Drug Screen. Data for the rad50EPP+ strain (AID 151);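 note: 0% = growth of vehicle-treated control cultures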
Conditions: S. cerevisiae rad50 mutant strain, hits give high values
Description: Growth inhibition of yeast strains with defined genetic alterations is measured as a screen for potential anti-cancer activity. Selected strains with alterations in DNA damage repair or cell cycle control were exposed to compounds and growth inhibition was measured relative to vehicle treated controls. The strain used in this assay is rad50EPP+

SMILES	growth inhibition (at 1.2 µM)	growth inhibition (at 3.7 µM)	growth inhibition (at 11.0 µM)	growth inhibition (at 33.0 µM)	growth inhibition (at 100.0 µM)
C/C(=N\NC(=S)N1CCCCC1)c1cccc(C)n1	-8%	38%	95% (active)	99% (active)	99% (active)
[N-]=N[N+]#I1OC(C(F)(F)F)(C(F)(F)F)c2ccccc21	3%	13%	42%	93% (active)	99% (active)
CC(C)OC(=O)Oc1ccccc1OC(=O)OC(C)C	-1%	2%	2%	-1%	2%
O=[N+]([O-])c1cccc([N+](=O)[O-])c1S(=O)(=O)c1ccccc1	76% (active)	88% (active)	93% (active)	94% (active)	92% (active)
COc1cc(C2SCC(=O)N2c2nnc(C(F)(F)F)s2)cc(OC)c1OC (stereo not given)	-4%	-2%	3%	-2%	0%
NC(N)=N/N=C\c1c2ccccc2cc2ccccc12	-28%	-20%	-7%	6%	23%
COc1ccc2ccc3ccccc3c2c1C=O	0%	2%	3%	8%	25%
CC(=O)[O][Bi]([c]1ccccc1)[c]1ccccc1	31%	39%	18%	20%	24%

Reference: PubChem BioAssay (NCI)
